Laboratory results as given in PubChem BioAssay (EPA / NIEHS).
The source made the active and inactive calls. The calls were made as follows: active = hit-call score of the fitted dose curve at least 0.9, where 1 is the maximum; inactive = score below 0.9.

Experiments:
Settings in all cases: mRNA level, 48 h; actives raise or lower the signal
[1] = read-out: Cytochrome P450 7A1 (Homo sapiens) (UniProt P22680); assay: LTEA_HepaRG_CYP7A1: Life Technologies and Expression Analysis (LTEA) Assay for Cytochrome P450 7A1 (CYP7A1) using HepaRG (AID 2283496)
In short: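 HepaRG, 48 h exposure, 8-pt half-log series from 100 uM, 0.5% DMSO vehicle, duplicates. Readout: TaqMan qRT-PCR mRNA vs three housekeeping genes; bidirectional curve fit against DMSO baseline.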

[2] = read-out: Glutathione S-Transferase (GSTA2), GSTA2 (gene 2939); assay: LTEA_HepaRG_GSTA2: Life Technologies and Expression Analysis (LTEA) Assay for Glutathione S-Transferase (GSTA2) using HepaRG (AID 2283497)
In short: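 qRT-PCR readout of GSTA2 transcript, normalized to three housekeeping genes, fitted bidirectionally against 0.5% DMSO baseline. Differentiated HepaRG cells received compound for 48 h at 8 concentrations (top 100 uM, half-log steps).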

[3] = read-out: Glutamate-cysteine ligase catalytic (GCLC), GCLC (gene 2729); assay: LTEA_HepaRG_GCLC: Life Technologies and Expression Analysis (LTEA) Assay for Glutamate-cysteine ligase catalytic (GCLC) using HepaRG (AID 2283498)
In short: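 HepaRG, 48 h exposure, 8-pt half-log series from 100 uM, 0.5% DMSO vehicle; TaqMan qRT-PCR for GCLC mRNA, housekeeping-normalized; bidirectional curve fit vs DMSO baseline.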

[4] = read-out: growth arrest and DNA damage 45 (GADD45G), GADD45G (gene 10912); assay: LTEA_HepaRG_GADD45G: Life Technologies and Expression Analysis (LTEA) Assay for growth arrest and DNA damage 45 (GADD45G) using HepaRG (AID 2283499)
In short: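 Concentration-response in HepaRG: 48 h dosing, 0.5% DMSO, highest level 100 uM. GADD45G expression by qRT-PCR, normalised to endogenous controls; bidirectional fit to DMSO.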

[5] = read-out: Glutamate-cysteine ligase regulatory (GCLM), GCLM (gene 2730); assay: LTEA_HepaRG_GCLM: Life Technologies and Expression Analysis (LTEA) Assay for Glutamate-cysteine ligase regulatory (GCLM) using HepaRG (AID 2283500)
In short: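 GCLM expression quantified by qRT-PCR, normalized to three housekeeping genes, after 48 h chemical treatment of HepaRG cells in duplicate at 8 concentrations (top 100 uM, half-log steps, 0.5% DMSO). Changes fitted both directions against vehicle.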

[6] = read-out: Glutathione S-transferase M3 (GSTM3), GSTM3 (gene 2947); assay: LTEA_HepaRG_GSTM3: Life Technologies and Expression Analysis (LTEA) Assay for Glutathione S-transferase M3 (GSTM3) using HepaRG (AID 2283501)
In short: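 Expression of GSTM3 is determined by qRT-PCR in human liver HepaRG cells treated 48 h with an 8-point half-log range from 100 uM in 0.5% DMSO.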

[7] = read-out: Heat shock 70 kDa protein 1 (HSPA1A), gene 3303; assay: LTEA_HepaRG_HSPA1A: Life Technologies and Expression Analysis (LTEA) Assay for Heat shock 70 kDa protein 1 (HSPA1A) using HepaRG (AID 2283502)
In short: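 HSPA1A expression measured by qRT-PCR with ACTB/GAPDH/POLR2A normalization; curves fitted in both directions relative to DMSO vehicle. Exposure: 48 h in HepaRG cells, duplicate 8-point half-log series from 100 uM, 0.5% DMSO, serum-free induction medium.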

[8] = read-out: Hypoxia-inducible factor 1-alpha (Homo sapiens) (UniProt Q16665); assay: LTEA_HepaRG_HIF1A: Life Technologies and Expression Analysis (LTEA) Assay for Hypoxia-inducible factor 1 (HIF1A) Trancription factor using HepaRG (AID 2283503)
In short: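 HIF1A transcript level read by qRT-PCR (ACTB, GAPDH, POLR2A normalization) after 48 h chemical exposure of HepaRG cultures. Eight half-log concentrations, top 100 uM, 0.5% DMSO vehicle, duplicates; bidirectional curve fit against DMSO baseline.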

[9] = read-out: 3-Hydroxy-3-Methylglutaryl-CoA Synthase 2 (HMGCS2), HMGCS2 (gene 3158); assay: LTEA_HepaRG_HMGCS2: Life Technologies and Expression Analysis (LTEA) Assay for 3-Hydroxy-3-Methylglutaryl-CoA Synthase 2 (HMGCS2) using HepaRG (AID 2283504)
In short: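 This steatosis marker was read as HMGCS2 mRNA change in HepaRG cells treated 48 h with up to 100 uM chemical. Normalisation used housekeeping genes; activity in either direction was fitted relative to 0.5% DMSO vehicle.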

[10] = read-out: HGF (gene 3082); assay: LTEA_HepaRG_HGF: Life Technologies and Expression Analysis (LTEA) Assay for Hepatocyte Growth Facto (HGF) using HepaRG (AID 2283505)
In short: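 Using HepaRG monolayers kept in 0.5% DMSO, chemicals were tested in duplicate over eight half-log concentrations from 100 uM for 48 h. Endpoint: HGF mRNA change relative to DMSO, normalized to ACTB/GAPDH/POLR2A.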

Measured: outcome

Chain of Hypoxia-inducible factor 1-alpha (Homo sapiens) (Q16665 whole entry, looked up): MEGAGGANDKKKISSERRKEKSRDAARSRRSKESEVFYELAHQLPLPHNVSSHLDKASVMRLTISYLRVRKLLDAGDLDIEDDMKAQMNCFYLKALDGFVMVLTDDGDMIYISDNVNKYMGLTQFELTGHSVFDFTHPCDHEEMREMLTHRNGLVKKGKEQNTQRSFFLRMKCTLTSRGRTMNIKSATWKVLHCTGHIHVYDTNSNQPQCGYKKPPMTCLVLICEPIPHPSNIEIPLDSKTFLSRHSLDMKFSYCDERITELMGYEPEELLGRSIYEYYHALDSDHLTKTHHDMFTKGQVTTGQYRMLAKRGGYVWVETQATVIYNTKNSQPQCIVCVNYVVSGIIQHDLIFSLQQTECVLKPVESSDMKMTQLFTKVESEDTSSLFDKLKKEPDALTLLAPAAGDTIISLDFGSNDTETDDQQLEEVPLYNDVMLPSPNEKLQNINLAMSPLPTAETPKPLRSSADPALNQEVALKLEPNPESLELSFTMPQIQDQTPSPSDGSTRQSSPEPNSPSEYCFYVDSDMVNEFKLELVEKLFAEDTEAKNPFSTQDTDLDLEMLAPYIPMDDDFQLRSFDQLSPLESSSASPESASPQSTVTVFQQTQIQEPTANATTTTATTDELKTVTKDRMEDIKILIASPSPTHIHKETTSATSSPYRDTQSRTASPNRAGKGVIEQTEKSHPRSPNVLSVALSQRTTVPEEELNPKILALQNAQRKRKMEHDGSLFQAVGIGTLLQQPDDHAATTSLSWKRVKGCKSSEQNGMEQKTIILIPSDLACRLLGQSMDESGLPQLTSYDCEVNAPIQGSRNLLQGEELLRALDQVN

C1CNCCN1
inactive: all assays above

Cc1ccc([N+](=O)[O-])cc1N
inactive: all assays above

Nc1ccc(C(=O)O)cc1
inactive: all assays above
